# Assay results reported in PubChem BioAssay (EPA / NIEHS).
# Results filed as inconclusive are left out. Active and inactive are the calls of the source. Rule for the calls: active = hit-call score of the fitted dose curve at least 0.9, where 1 is the maximum; inconclusive = response in the unintended direction; inactive = score below 0.9.
# Assay: VALA_TUBIPS_Antagonist_TubuleLength: VALA Sciences human iPS-derived Endothelial Tubule Formation (TUBIPS) Antagonist Assay (AID 2284313)
# Summary of the method: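 Tubule length was quantified by high-content imaging of CD31- and nuclear-stained cells, with 0.1% DMSO as neutral and 100 uM suramin as inhibition control. Compounds were applied for 3 days, in 10 ng/ml VEGF, to cultures pre-grown 3 days.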
row,Compound,outcome
1,CO[C@@H]1[C@H](OC(=O)NC(=O)CCl)CC[C@]2(CO2)[C@H]1[C@@]1(C)O[C@@H]1CC=C(C)C,inactive
2,O=P(OCCCl)(OCCCl)OCCCl,inactive
3,Oc1ccc2ccc3cccc4ccc1c2c34,inactive
